# Source: PubChem BioAssay AID880 (National Center for Advancing Translational Sciences (NCATS), 2007)
# Screen size: about 230,000 compounds; about 1,000 (0.43%) were called active. Only a selection was taken, and actives are over-represented in it overall. A number with no mark means an inactive call. The call rests on the fitted dose curve; in most records, active means well fitted inhibition curve with a large enough effect (not every such curve was filed as active); inactive means no such curve, though single readings can be large or run the other way.
# Target: Guanine nucleotide-binding protein G(i) subunit alpha-1 (Homo sapiens) (UniProt P63096)
# Sequence (P63096 whole entry, looked up): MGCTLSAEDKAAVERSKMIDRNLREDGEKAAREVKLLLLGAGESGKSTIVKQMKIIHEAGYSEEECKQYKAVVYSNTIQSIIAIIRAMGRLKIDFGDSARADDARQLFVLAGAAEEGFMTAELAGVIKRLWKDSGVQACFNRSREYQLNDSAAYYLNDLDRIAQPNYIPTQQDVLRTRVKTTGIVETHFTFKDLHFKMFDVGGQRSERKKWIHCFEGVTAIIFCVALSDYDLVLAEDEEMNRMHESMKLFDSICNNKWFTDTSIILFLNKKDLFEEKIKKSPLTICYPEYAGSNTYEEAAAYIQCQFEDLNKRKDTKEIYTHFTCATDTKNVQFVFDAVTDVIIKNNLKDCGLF
# Test: qHTS Assay for Inhibitors of RGS12 GoLoco Motif Activity (Red Fluorophore); further: nearly all actives have a fitted effect of over 30% in size
# Details: Gai1:RGS12 GoLoco peptide FP, rhodamine, 10 min; series mostly up to 61.6 µM
# Source text: Assay Submitter: Siderovski, David P, University of North Carolina at Chapel Hill
# Screening Center PI: Austin, C.P.
# Screening Center: NIH Chemical Genomics Center [NCGC]
# G-protein-coupled receptors (GPCRs) are major targets for drug discovery. The regulator of G-protein signaling (RGS)-protein family has important roles in GPCR signal transduction. RGS proteins contain a conserved RGS-box, which is often accompanied by other signaling regulatory elements. RGS proteins accelerate the deactivation of G proteins to reduce GPCR signaling; however, some also have an effector function and transmit signals. Combining GPCR agonists with RGS inhibitors should potentiate responses, and could markedly increase the agonist's regional specificity. The diversity of RGS proteins with highly localized and dynamically regulated distributions in brain makes them attractive targets for pharmacotherapy of central nervous system disorders. […] A complex of Gai1 and fluorescently labeled G-alpha-binding peptide (the "GoLoco motif") derived from RGS12 is incubated with library members. Inhibitors of the binding are detected by a decrease in the fluorescence polarization (FP) of the fluorophore. Protein was supplied by Prof. David Siderovski, University of North Carolina at Chapel Hill.
# Assay Buffer: 10 mM Tris-HCl, 150 mM NaCl, 0.1 mM GDP (prepared fresh), and 0.05% NP40 at pH 7.5.
# 15 nM Rhodamine labeled peptide/25 nM protein in columns 1, 2, 5 - 48. Titration of unlabeled peptide control ([H][…][NH2], custom synthesized and HPLC-purified by Tufts University Core Facility) from 20 mM, then 1:2 dilution, 16-point in duplicate, pin-transferred to column 2, rows 1 to 32. Column 1 is neutral.
# Rhodamine-labeled peptide (Rhodamine-[…]-NH2) was custom-synthesized and HPLC-purified by Invitrogen (Carlsbad, CA).
# Four uL of reagents were dispensed to 1536-well Greiner black solid-bottom plates. Compounds and controls (23 nL) were transferred via Kalypsys PinTool. The plates were incubated for 10 min at room temperature, and then read on ViewLux (Perkin-Elmer) High-throughput CCD imager using BODIPY for the rhodamine-labeled decapeptide probe. During dispense, reagent bottles were kept submerged into 4 deg C water bath and all liquid lines were covered with aluminum foil to minimize probe and protein degradation. All screening operations were performed on a Kalypsys robotic system (Kalypsys, Inc., San Diego, CA) containing one RX-130 and two RX-90 anthropomorphic robotic arms.
# On the % scale 0 is the no-effect control and ±100 the full control effect; potency means the concentration at half of the fitted maximal effect.
SMILES,Potency,"activity, negative = inhibition"
CC(=O)O[C@H]1CC[C@@]2(C)[C@@H](CC[C@H]3[C@H]2CC(=O)[C@]2(C)[C@@H]3C[C@@H](N3CC3)[C@H]2C(C)=O)C1,–,4.86% [at 14.2 µM]
CC[C@@](O)(C(=O)O)c1cc2n(c(=O)c1CO)Cc1cc3ccccc3nc1-2,–,-0.459% [at 14.2 µM]
CN(C)[C@@H]1C(=O)C(C(N)=O)=C(O)[C@@]2(O)C(=O)C3=C(O)c4c(O)cccc4[C@@](C)(O)C3CC12 (stereo not given in full),–,inactive
CCCCN1C2CCC1CC(OC(c1ccc(F)cc1)c1ccc(F)cc1)C2 (stereo not given),–,inactive
CN1[C@@H]2CC[C@H]1CC(OC(=O)c1cc(Cl)cc(Cl)c1)C2 (stereo not given in full),–,inactive
CS(=N)(=O)CC[C@H](N)P(=O)(O)O (stereo not given in full),–,3.42% [at 14.2 µM]
COc1ccccc1N=Nc1c(O)[nH]c(=S)[nH]c1=O,–,inactive
O=C(O)C(=O)Cc1ccc2c(c1)OCO2,–,-7.42% [at 14.2 µM]
CC(=O)c1c(O)c(C)c(O)c(Cc2c(O)c3c(c(C(=O)/C=C\c4ccccc4)c2O)OC(C)(C)C=C3)c1O,–,inactive
C[N+]12CN3CN(CN(C3)C1)C2,8.91 µM (active),–
Fc1ccc(C(OCCN2CCN(C/C=C\c3ccccc3)CC2)c2ccc(F)cc2)cc1,–,inactive
CC(C)CCC1(CCN)C(=O)NC(=O)NC1=O,–,2.09% [at 14.2 µM]
OC(CNC1CCCCC1)c1ccccc1 (stereo not given),–,inactive
O=C(O)C1C2CCC(O2)C1C(=O)O (stereo not given),–,inactive
CC(C)(O)/C=C\C(=O)[C@](C)(O)[C@H]1[C@H](O)C[C@]2(C)[C@@H]3CC=C4[C@@H](C=C(O)C(=O)C4(C)C)[C@]3(C)C(=O)C[C@@]12C,–,6.59% [at 14.2 µM]
CNC(C)[C@@H](O)c1ccccc1 (stereo not given in full),7.94 µM (active),–
ClC(Cl)=C(Cl)C(Cl)=C(Cl)Cl,–,inactive
COc1ccccc1N=C1SCCCN1C,3.16 µM (active),–
Cc1ccc(S(=O)(=O)O[C@H]2CN3CCC2CC3)cc1,–,-0.505% [at 14.2 µM]
CO[C@@H]1C[C@@H](C[C@H]2CC[C@H](C)[C@@H]([C@@H](C)C(=O)O)O2)O[C@]2(O[C@](C)([C@H]3CC[C@@](C)(C4OC([C@H]5O[C@@](O)(CO)[C@H](C)C[C@@H]5C)C[C@@H]4C)O3)C[C@H]2C)[C@@H]1C (stereo not given in full),–,inactive
NCC[Se][Se]CCN,0.631 µM (active),–
CN(C)C1C(=O)C(C(N)=O)=C(O)[C@@]2(O)C(=O)C3=C(O)c4c(O)cccc4[C@@](C)(O)C3C[C@@H]12 (stereo not given in full),–,inactive
CC(C)(Cc1c[nH]c2ccc(Cl)cc12)NCCOc1ccccc1OCC1CC1,–,inactive
CC(=O)OC1C2CCC3C1(CC(O)[C@@]1(O)[C@@H](CC(O)C1(C)C)[C@]3(C)O)C[C@@]2(C)O (stereo not given in full),25.1 µM (active),–
C[C@@]12CC[C@H](O)C[C@@H]1CC[C@@H]1[C@@H]2CC[C@@]2(C)[C@@H](C3=CC(=O)OC3)[C@H](O)C[C@]12O,–,3.75% [at 14.2 µM]
CCN(CC)CCn1ncc2c(N)ncnc21,–,8.05% [at 14.2 µM]
CC(C)(c1ccccc1)c1ccc(O)cc1,–,inactive
Cc1cc(-c2ccc(N)c(C)c2)ccc1N,25.1 µM (active),–
C[C@H](Br)C(=O)N[C@H](CO)C(=O)O,–,5.42% [at 14.2 µM]
CC(C)CC(C)Nc1ccc(Nc2ccccc2)cc1 (stereo not given),–,inactive
